# Screening results from PubChem BioAssay.
# The list is not random: actives were taken first. Their share in the collection is about 3.5%.
# Pf apPOL inh = Pf-apPOL DNA polymerase inhibition. inhibition, % at 10 µM. Recombinant Pf-apPOL, molecular beacon fluorescence, 1.5 h. hit rate 0.25% among 210,000
# mHTT CaM bind = disrupts binding of mutant huntingtin to calmodulin; P42858; inhibition, % at 15 µM; AID 1671202; hit rate 3.6% among 190,000; AlphaScreen His-mHTT/GST-CaM binding, luminescence;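 also: 0% = both proteins with DMSO and 100% = one protein alone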
# * marks the source's active call; other numbers are inactive results; . = no result given. Rule as the data show it: active = inhibition above about 50%; inactive = the rest.
SMILES,Pf apPOL inh,mHTT CaM bind
O=c1cc(-c2ccc([N+](=O)[O-])cc2)nc2c(-c3ccc(Cl)cc3)c[nH]n12,4.5,54.5*
Cc1nc2nc(SCC(=O)NCC3CCCO3)nn2c(C)c1Cc1c(F)cccc1Cl (stereo unspecified),35.0,70.0*
CCOc1ccccc1NC(=O)c1c(NCc2cccnc2)sc2c1CCC(C)C2 (stereo unspecified),-17.7,25.0
CC1=NN(c2nc3ccccc3s2)C(=O)C1,-6.7,93.7*
CCCn1cc2c3c(cccc31)CN(C(=O)Nc1cccc(OC)c1)CC2,-2.4,0.6
CCCC1c2cccn2CCN1C(=O)Nc1ccc(C)c(Cl)c1 (stereo unspecified),-7.1,79.6*
CCOc1ccccc1NC(=O)c1c(NCc2cccnc2)sc2c1CCCCC2,-17.4,80.0*
COc1ccc(C(=O)ON=C2C=CC(=O)C=C2)cc1,-2.7,53.0*
Cc1noc(C)c1CCC(=O)NCc1cc(-c2ccc3c(c2)OCCO3)on1,-5.2,-4.3
COc1ccc(NCc2ccc(C)s2)cc1OC,6.5,70.9*
COc1ccc(NC(=O)CN2C(=O)C(c3ccccc3)=NC23CCC(C)CC3)cc1OC (stereo unspecified),-7.9,7.6
CCCC1CCC2(CCCN2CCOC(=O)Nc2ccccc2)CC1 (stereo unspecified),-2.1,2.9
Clc1ccc(C2CC(c3ccc(Br)cc3)Nc3ncnn32)cc1 (stereo unspecified),-5.8,59.0*
Cc1cccc(OCC(=O)N2CCc3c(c(-c4nc(-c5ccc(F)cc5)no4)nn3C)C2)c1,-6.7,-1.9
COCCN=C1Nc2ccccc2NC12CCCN(C(=O)c1cc(-c3ccccc3)n[nH]1)C2 (stereo unspecified),-3.5,66.9*
CN(C)C=C(C#N)S(=O)(=O)C(C#N)=CN(C)C,-3.9,.
CC(C)C[C@H]1COc2cccc(F)c2S(=O)(=O)N1C,0.2,-2.8
Cc1c(Cl)cccc1S(=O)(=O)NCCC1CCN(C(=O)c2ccc(F)cc2)CC1,-1.7,51.3*
COc1cccc2c1OC1(C)CC2NC(=O)N1c1cccc(C(=O)N(C)Cc2ccccc2)c1 (stereo unspecified),0.7,0.0
CN(C(=O)Cc1c[nH]c2ccccc12)C(C(=O)Nc1ccc2c(c1)OCO2)c1ccccc1 (stereo unspecified),-3.9,88.0*
O=C(O)CSCC(=O)Nc1cccnc1,4.8,.
COc1ccc2[nH]cc(CCN3CC(C(=O)Nc4nnc(C(C)(C)C)s4)CC3=O)c2c1 (stereo unspecified),-2.3,14.3
Cc1ccc(N=Cc2cc(Br)cc(Cl)c2O)c(O)c1,1.2,38.0
CCC(=O)NC(c1ccc2c(c1)OCO2)c1cc(Cl)c2cccnc2c1O (stereo unspecified),-1.5,96.0*
CCO/C=C1\c2cc([N+](=O)[O-])ccc2-c2c1cc([N+](=O)[O-])cc2[N+](=O)[O-],-5.4,74.0*
SMILES,Pf apPOL inh,mHTT CaM bind
C[C@H]1[C@@H]2C[C@H]([C@H]3CCCCN31)[C@H](OC(=O)Nc1ccc(C(F)(F)F)cc1)C2,-2.9,76.3*
O=C(NNc1nc(-c2ccccc2)c2cc(Br)ccc2n1)C12CC3CC(CC(C3)C1)C2,-4.9,2.5
CC(C)CNC(=O)C1CC(=O)N(CCc2c[nH]c3ccc(Cl)cc23)C1 (stereo unspecified),-0.8,14.2
CC(=O)NC1(C)CS(=O)(=O)CC1S(=O)(=O)O (stereo unspecified),-1.8,-6.0
Cc1ccc(SCCNC(=O)c2cccnc2Oc2ccccc2)cc1,-6.4,.
CCn1ccc2oc(C)c(C(=O)N3CCN(C4CCCCC4)CC3)c2c1=O,1.3,18.3
O=C(Nc1ccccc1Cl)c1cc([N+](=O)[O-])ccc1Cl,-2.9,10.0
Fc1ccc(-c2noc(-c3ncn4c3COC(c3ccccc3Cl)C4)n2)cc1 (stereo unspecified),-3.9,19.0
Cc1ccc(-n2cc(C(=O)N3CCCC(C)C3)c3ccccc3c2=O)cc1C (stereo unspecified),-2.4,6.0
O=C(C1CCCN(Cc2cccc(F)c2)C1)N1CCCC1 (stereo unspecified),-0.4,-5.9
Cc1cc(=O)[nH]c(SCc2c(Cl)cccc2Cl)n1,5.8,3.0
COc1cc(/C=C(\C#N)c2nc3ccc(C)cc3[nH]2)cc(OC)c1O,-3.8,58.0*
O=C(c1ccc(Cn2cncn2)cc1)N1CCc2ccccc2C1,-10.1,3.3
COc1ccc(-c2nnn(CC(=O)Nc3ccc(OC(F)(F)Cl)cc3)n2)cc1OC,-1.8,-3.0
COc1ccccc1C1=NN(C(=O)CN2CCCCC2C)C(c2ccc(C)cc2)C1 (stereo unspecified),-4.2,72.1*
COc1ccc(C=C2Oc3c(CN4CCN(CCO)CC4)c(O)cc(C)c3C2=O)cc1,-15.7,19.9
Cc1nc(C2CCN(Cc3ccccn3)CC2)n[nH]1,-8.9,98.8*
CC1=NN(c2ccccc2)C(=O)/C1=C/c1ccc(N2CCOCC2)cc1,7.0,78.0*
Cc1ccccc1-c1nc(C2CCN(C(=O)c3ccc(Br)cc3)CC2)no1,10.3,53.7*
O=C(O)c1ccccc1SC1CC(=O)N(c2ccccc2)C1=O (stereo unspecified),-0.9,3.1
O=S(=O)(O)c1cccc2cccnc12,-1.0,-0.1
O=C(NCCC1=CCCCC1)c1ccccc1O,6.3,-33.2
Cc1cc(C)c(C)c(S(=O)(=O)N2CCC(c3c[nH]c4c(C)cccc34)CC2)c1C,-5.0,50.2*
O=C(Nc1cc(F)ccc1F)Nc1cccn2cnnc12,-2.8,-2.8
CCc1nnc(N2C(=O)C3C4C=CC(C4)C3C2=O)s1 (stereo unspecified),-1.4,0.4
SMILES,Pf apPOL inh,mHTT CaM bind
COc1ccc(CC(=O)NCCSc2c[nH]c3ccccc23)cc1OC,-4.5,3.0
O=C(c1ccccc1)N1CCC(CCNS(=O)(=O)c2ccccc2)CC1,0.9,50.3*
CCOc1ccc(-c2csc3c(=O)n(C)cnc23)cc1OCC,-2.8,1.2
COc1ccccc1N1CCN(S(=O)(=O)c2ccc(F)cc2)CC1,4.6,-8.3
O=C1CCCC2=C1C(c1ccccc1Cl)n1c(nc3ccccc31)N2 (stereo unspecified),-11.8,-5.0
O=C(c1ccc(Cl)cc1)N1CCCC2(CC(c3ccccc3)=CO2)C1 (stereo unspecified),-8.5,90.9*
Cc1nc2c(-c3ccc(Cl)cc3)c[nH]n2c(=O)c1Cl,-1.0,9.9
